Assay outcomes (PubChem BioAssay)
This excerpt belongs to a sample that is enriched for hits.
Tgondii IFNg: inhibitors of Toxoplasma gondii growth with IFN-gamma; Toxoplasma gondii growth in IFN-gamma-treated host cells; hits give low values; activity change, negative = inhibition, % (test concentration not listed); actives 3.8% (n = 69,000); AID 1259416; in the data active means activity change below about -70%, passing the limit was not always enough;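 further: host cells are HeLa cells infected with Toxoplasma gondii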
Of the large screens only hits and unclear results are named; the others gave an inactive call; ! = not active in a repeat.

O=C(Nc1cccnc1)[C@H]1C[C@@H]2OCC[C@@H]2N(C(=O)c2ccco2)C1	none
COc1cccc(OC)c1C(=O)N1CCN(S(=O)(=O)c2cc3c4c(c2)CCN4C(=O)CC3)CC1	none
CCOc1ccccc1-c1nc(Cn2nnc(C(=O)Nc3ccccc3OC)c2C)c(C)o1	none
O=C(Cn1c(=O)cc(-c2nc(C3CC3)no2)c2ccccc21)NC1CCCC1	none
Cc1cccn2cc(-c3ccc(NC(=O)CNC(=O)c4ccccc4)cc3)nc12	none
CCCCNc1c(C(=O)OC)c(=O)[nH]c2c(Cl)cccc12	none
CC(CC1=CCCN(C)C1)NC(=O)c1ccc2c(c1)OC(F)(F)O2 (stereo not drawn)	none
CCS(=O)(=O)N1CCOCC2(CC(CN(C)C)CO2)C1 (stereo not drawn)	none
Nc1c2ccccc2nc2ccccc12	Tgondii IFNg -73!
Cc1cccc(-c2nnc(-c3nc(NCc4ccco4)c4ccccc4n3)o2)c1	none
C#C[C@]1(OC(C)=O)CCC2C3CCC4=C/C(=N/O)CCC4C3CC[C@@]21CC (stereo partly drawn)	Tgondii IFNg -78
COc1cc2nc[nH]c(=O)c2cc1OC	none
CCS(=O)(=O)N1CCC2(CC1)OC(=O)C(C)=C2C(=O)Nc1ccc2c(c1)OCCO2	none
CCCSc1ccc2nc(NC(=O)OC)[nH]c2c1	Tgondii IFNg -78!
Cc1cccc(CN2CCCC3(CCN(S(=O)(=O)c4ccc(F)cc4)C3)C2)n1 (stereo not drawn)	none
CC(C)N1CC[C@]2(CCC[C@@H](CNC(=O)c3ccccc3)O2)C1	none
Cc1cccc(N2CCN(C(c3nnnn3C(C)(C)C)C(C)C)CC2)c1C (stereo not drawn)	none
CCN(CC)c1ncnc2c1cnn2CC(=O)Nc1ccc2c(c1)OCCO2	none
Cc1ccc(-c2nc(Cn3nnc(C(=O)NCc4ccc5c(c4)OCO5)c3C)c(C)o2)cc1	none
C[C@H](CO)N1C[C@H](C)[C@H](CN(C)S(=O)(=O)c2cn(C)cn2)Oc2cc(C#Cc3cccc(F)c3)ccc2S1(=O)=O	Tgondii IFNg -93
CN(C)C1CCN(C(=O)c2cnc(-c3noc4cc(-c5ccccc5)ccc34)s2)CC1	none
c1ccc(Nc2ccc(N3CCCC3)nn2)cc1	none
OCc1ccnc(-c2ccc(O)cc2)c1	none
CCN1c2cc(C)ccc2-n2cccc2C12CCN(C(=O)Nc1cc(OC)ccc1OC)CC2	Tgondii IFNg -110.7
Cc1cc(C)c(S(=O)(=O)N2CCC3(CC2)Nc2ccc(C)c(C)c2-n2cccc23)cc1C	none
O=C(O)c1c2ccccc2nc2ccccc12	Tgondii IFNg -75
Cc1ccc(-c2nc(Cn3nnc(C(=O)Nc4cccc(Cl)c4)c3C)c(C)o2)cc1	none
CC(C)COCC(CN(Cc1ccccc1)c1ccccc1)N1CCCC1 (stereo not drawn)	Tgondii IFNg -76!
Cc1nc(Nc2n[nH]c3c2CN(C(=O)N[C@H](CN(C)C)c2ccccc2)C3(C)C)c2sccc2n1	Tgondii IFNg -74.9
CCOc1ccc(C(=O)Nc2ccc(-c3nc(Cn4cccn4)c(C)o3)cc2)cc1	Tgondii IFNg -99
CCn1cnc(NC(=O)NC2CCOC(C)(C)C2)n1 (stereo not drawn)	none
Cc1onc(-c2c(Cl)cccc2Cl)c1-c1nc2cccc(F)c2c(=O)o1	none
CCN1c2cc(C)ccc2-n2cccc2C12CCN(S(=O)(=O)c1cccc(Cl)c1)CC2	Tgondii IFNg -84
CC(C)N(C)Cc1cnc2n1CCN(C(=O)Cc1ccsc1)CC2	none
Cc1nsc(NC(=O)NC2CCN(Cc3ccccc3Cl)CC2)n1	none
COc1ccccc1-c1nc(Cc2noc(-c3ccc(F)cc3)n2)c(C)o1	none
Clc1ccc(CSCCc2nc(-c3cccnc3)no2)cc1Cl	none
COCCc1noc(-c2ccc(-c3cccc4c3OCC4)nc2)n1	none
COc1ccc(C)cc1NCc1ccccc1C	none
Fc1ccccc1-c1nccn1Cc1ccccc1-n1ccnc1	none
CC(C)C(=O)Nc1ncnc2nc[nH]c12	none
CS(=O)(=O)n1nc(-c2cccnc2)nc1NCc1ccc(Cl)cc1	none
COc1ccc(-n2nnc(C(C)=O)c2NCc2ccco2)cc1	none
COc1ccc(-c2ccc(C)cn2)cn1	none
COc1ccc(Nc2nc(-c3nnc(-c4cccc(C)c4)o3)nc3ccccc23)cc1OC	none
Cc1ccc(-c2nc(Cn3nnc(C(=O)NCc4ccncc4)c3C)c(C)o2)cc1	none
CN1C2(CCN(C(=O)c3ccncc3)C2)c2ccccc2S1(=O)=O (stereo not drawn)	none
CCCN1C(=O)C2(NCCc3c2[nH]c2ccc(OC)cc32)c2cc(Br)ccc21 (stereo not drawn)	none
COc1cc2nc3n(c(=O)c2cc1OC)CCN(C(=O)C(C)(C)C)CC3	none
Cc1occc1C(=O)N1CCC2(CC(Nc3ncccc3F)CO2)C1 (stereo not drawn)	none
COc1cccc(C2(NC(=O)c3cnn4c(C)cc(C)nc34)CCCC2)c1	none
Cc1nc(CN2CCCC(CCc3ccc(F)cc3)C2)no1 (stereo not drawn)	none
CCN(CC)C(=O)CC1CC2(CCN(c3ncccn3)CC2)c2ccccc21 (stereo not drawn)	none
Cc1ccc(S(=O)(=O)N2CCC3(CC2)Nc2ccc(C)c(C)c2-n2cccc23)cc1C	none
CCCN(C)C[C@@H]1Oc2cc(/C=C/c3ccccc3)ccc2S(=O)(=O)N([C@@H](C)CO)C[C@H]1C	Tgondii IFNg -91
CCOC(=O)c1csc(-c2snnc2C)n1	none
Cc1ccc2[nH]cc(-c3ccc(C)nc3)c2c1	none
COCCn1nnnc1C(c1cccs1)N1CCN(c2cc(C)ccc2C)CC1 (stereo not drawn)	Tgondii IFNg -95
CC(C)C(=O)c1ccc(-n2ncc3cccnc32)s1	none
C=CCn1c(SCC(O)Cn2c3ccccc3c3ccccc32)nnc1-c1ccco1 (stereo not drawn)	none
O=C(NCC1CCN(Cc2ccc3nonc3c2)C1)C1CCCCC1 (stereo not drawn)	none
Cc1oc(C2CCN(S(=O)(=O)c3cccc(F)c3)CC2)nc1C(=O)N1CCCC1	none
Cc1c(C(=O)N2CC(C)CC(C)C2)oc2ccc3c(c12)C(=O)CC1(CCCCCC1)O3 (stereo not drawn)	Tgondii IFNg -99
O=C(CCc1ccccc1)N1CCC2(CC1)Nc1cc(F)ccc1-n1cccc12	none
CN1CCCN(CC2(O)CCNC2)CC1 (stereo not drawn)	Tgondii IFNg -94
CCOc1ccccc1-c1nc(Cn2ccn3nc(-c4cccs4)cc3c2=O)c(C)o1	Tgondii IFNg -87
Cc1ccc2nc(N3CCN(CC(=O)NC(C)C)CC3)cc(C)c2c1	none
COc1ccccc1N1CCC(N2CCOC(C(F)(F)F)C2)CC1 (stereo not drawn)	none
Cc1noc(-c2ccnc(-n3ncc(C(=O)NCCc4c[nH]c5ccccc45)c3C)c2)n1	none
O=S(=O)(Cc1ccccc1)N1CCC2(CCN(Cc3ccc(Cl)cc3)C2)C1 (stereo not drawn)	none
Cc1ccc2c(C)c(C(=O)N3CCCC4(CC3)CNC(=O)O4)oc2c1 (stereo not drawn)	none
O=C1N(Cc2cccnc2)C(=O)C2(CCN(Cc3cc4ccccc4o3)CC2)N1CCc1ccccc1	Tgondii IFNg -86
Cc1ccc2c(c1)NC1(CCN(C(=O)CCc3ccccc3)CC1)c1cccn1-2	none
C=CCN1C(=O)CCC12CCC(NC(=O)c1c(C)noc1C)CC2 (stereo not drawn)	none
Cc1nn(Cc2nc(-c3ccc(NC(=O)c4ccc(N(C)C)cc4)cc3)oc2C)c(C)c1C	none
